Each structure is given as a SMILES string. Records with an inconclusive call do not appear. Activity calls are given as the source filed them. Unless noted, calls come from the whole dose curve; as a rule, active = well fitted curve in either direction with a large enough effect (not every such curve was filed as active); inconclusive = small, poorly fitted or top-dose-only effect, or another doubt; inactive = flat fitted curve, though single readings scatter.

The text below walks through data of PubChem BioAssay (NCATS).

Test [1] can be described thus: AP1 Signaling Pathway (AID 357).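 Note: ME-180 reporter cells stimulated with EGF at its EC50 level; % is set by controls: 0 for no effect and ±100 for the full control effect.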 The method in brief: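 Cells are seeded overnight, exposed to compound titrations and an EC50 level of EGF for 5 hours at 37 °C, then loaded with CCF4 dye for 2.5 hours. Beta-lactamase activity under the AP-1 element is read as a blue/green ratio.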
Test [2] can be described thus: NFAT Signaling Pathway (AID 444).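 Note: carbachol stimulus at about its EC50 of 1 µM final; % is set by controls: 0 for no effect and ±100 for the full control effect.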 The note with it: Jurkat NFAT-bla M1, carbachol, beta-lactamase ratio, 5 h; at 17.2 µM (top of the series) unless noted. The method in brief: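 Jurkat cells carrying an NFAT-driven β-lactamase reporter and co-transfected muscarinic M1 receptor were treated with compound plus carbachol (1 uM final, an EC50 level) for 5 h at 37 °C. CCF4 loading followed for 1 h at RT; 460/530 nm ratio gave %activity.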

The nature of test [3]: Stat Signaling Pathway (AID 446).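 Note: ME-180 cervical cancer cells given 40 pM IL-6 alongside compound; SIE-controlled beta-lactamase reporter measured as 460/530 nm FRET emission ratio; % is set by controls: 0 for no effect and ±100 for the full control effect.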 The method in brief: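 Emission at 460 and 530 nm (excitation 405 nm) reports SIE-controlled beta-lactamase in ME-180 cells. Cells received compound with 40 pM IL-6 for 5 hrs at 37 C; data scaled between 300 pM IL-6 and 125 nM JAK-inhibitor controls.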
Test [4] deals with Glucocorticoid receptor (Homo sapiens) (UniProt P04150). Nature of the test: GR-GFP Redistribution (AID 450;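 active = compounds whose dose series gives a full or clear partial fitted curve of increased nuclear translocation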; note: potency is the fitted concentration of half-maximal effect). The note with it: U2OS GR-GFP nuclear translocation, laser cytometry, 2 h.
The target is the same in test [5]. The experiment in a line: GR-EFC Redistribution (AID 451; calls by dose curve; note: potency is the fitted concentration of half-maximal effect). The note with it: CHO-K1 GR-EFC translocation, beta-gal luminescence, 2 h. The essentials:
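CHO-K1 cells stably expressing nuclear-localized β-gal enzyme acceptor and GR fused C-terminally to the enzyme donor fragment; ligand-driven nuclear translocation restores β-gal by complementation. Compounds titrated up to 46 uM final, 2 h at 37 °C; luminescence read.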

In test [6] the target is Mitogen-activated protein kinase 10 (Mus musculus) (UniProt Q61831). The experiment in a line: JNK3 AlphaScreen Assay (AID 530).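 Note: kinase came from lysate of stimulated human HepG2 cells; signal reports phosphorylation of biotinylated GST-cJun 1-79 at Ser73 with 10 µM ATP; % is set by controls: 0 for no effect and ±100 for the full control effect.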 The essentials:
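Phosphorylation of biotinylated GST-cJun(1-79) at Ser73 is measured by AlphaScreen proximity luminescence. Enzyme is JNK3 in HepG2 lysates activated with interleukin-1beta and tumor necrosis factor alpha; ATP is 10 uM final.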
(In general: Bead proximity is the source of the signal in Alpha formats.)

The target in test [7] is 3',5'-cyclic-AMP phosphodiesterase 4B (Homo sapiens) (UniProt Q07343). Nature of the test: qHTS Assay for Inhibitors of PDE-IV (AID 607; active = well fitted activation curve with a large enough effect in the main read-out, with a control signal flat, not every such curve was filed as active; note: % of control where 0% means no effect). The method in brief: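 The readout is membrane depolarisation from a cAMP-sensing CNG channel, detected with a potential dye at ex 535/em 590. Cells were HEK293-derived (endogenous PDE-IV) at 1000 cells/well, titrated up to 22.9 uM final.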
(Quantitative high-throughput screening tests each substance at several concentrations.)

The nature of test [8]: qHTS Assay for Lipid Storage Modulators (AID 1519; calls by dose curve). As to conditions: Drosophila S3 cells, BODIPY lipid droplet/cell ratio, laser cytometry, cells loaded with oleic acid; for activity change, negative = inhibition: at 25.7 µM (top of the series). The method in brief: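 Cells seeded at 5,000 per well were treated with compounds over a concentration series and loaded with oleic acid (400 uM, as added). Lipid droplet fluorescence (488 nm excitation, 500-530 nm channel) was read by laser-scanning cytometry and normalized to 20 uM Triacsin C.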

The target of test [9] is Ubiquitin carboxyl-terminal hydrolase 1 (Homo sapiens) (UniProt O94782). The experiment in a line: Inhibitors of USP1/UAF1: Pilot qHTS (AID 504865; active = well fitted inhibition curve with a large enough effect;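 note: rhodamine fluorescence freed from ubiquitin-rhodamine substrate followed over time; top concentration of the series differs between compounds; % is set by controls: 0 for no effect and ±100 for the full control effect; nearly all actives have a fitted effect of over 35% in size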). The essentials:
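USP1/UAF1 complex at 1 nM preincubated 15 min at room temperature with compound, then Ub-Rho substrate added at 150 nM final. Fluorescence (480/540 nm) read kinetically in 50 mM HEPES pH 7.8, 0.5 mM EDTA, 1 mM TCEP, 0.1 mg/ml BSA, 0.01% Tween-20.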

Test [10] can be described thus: qHTS profiling for inhibitors of Plasmodium falciparum proliferation (AID 504749; active = well fitted inhibition curve with a large enough effect;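 note: 0% = DMSO vehicle and full inhibition = artemisinin control; nearly all actives have a fitted effect of over 60% in size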). The note with it: P. falciparum in erythrocytes, SYBR Green DNA, 72 h, at 12.8 µM (top of the series). The method in brief:
(§1)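 Quantitative HTS: compounds pinned into medium, infected erythrocytes added (0.3% parasitemia, 2.5% hematocrit), 72 h culture at 37 C under 5% CO2. Saponin/Triton lysis with SYBR Green I, overnight RT, then fluorescence read.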

Another test relates to C2A. The description is as above. The note with it: P. falciparum in erythrocytes, SYBR Green DNA, 72 h; series mostly up to 12.8 µM. The method in brief:
as §1

The next test has as its system CP191. Described as above. As to conditions: P. falciparum in erythrocytes, SYBR Green DNA, 72 h; series mostly up to 12.8 µM. The essentials: as §1
The subject of another test is CP217. The test is described as above. As to conditions: P. falciparum in erythrocytes, SYBR Green DNA, 72 h; series mostly up to 12.8 µM. The method in brief: as §1
The next test relates to CP238. The test is described as above. As to conditions: P. falciparum in erythrocytes, SYBR Green DNA, 72 h; series mostly up to 12.8 µM. The essentials:
as §1

For another test, the system named is CP250. The description is as above. The note with it: P. falciparum in erythrocytes, SYBR Green DNA, 72 h; series mostly up to 12.8 µM. The method in brief:
as §1

In a further test the test system is CP256. The test is described as above. As to conditions: P. falciparum in erythrocytes, SYBR Green DNA, 72 h; series mostly up to 12.8 µM. The method in brief: as §1
The subject of the next test is FAB9. Described as above. The note with it: P. falciparum in erythrocytes, SYBR Green DNA, 72 h; series mostly up to 12.8 µM. The method in brief: as §1
For another test, the system named is JCK. The test is described as above. As to conditions: P. falciparum in erythrocytes, SYBR Green DNA, 72 h; series mostly up to 12.8 µM. The method in brief: as §1
Another test has as its system PC49. The test is described as above. The note with it: P. falciparum in erythrocytes, SYBR Green DNA, 72 h; series mostly up to 12.8 µM. The method in brief: as §1
The test system of a further test is SC27B. Described as above. The note with it: P. falciparum in erythrocytes, SYBR Green DNA, 72 h; series mostly up to 12.8 µM. The method in brief: as §1
Where [11] appears, read: measured here: cell count channel max response.
[12] abbreviates: measured here: lipid channel max response.

Sequence of Glucocorticoid receptor (Homo sapiens) (P04150 whole entry, looked up): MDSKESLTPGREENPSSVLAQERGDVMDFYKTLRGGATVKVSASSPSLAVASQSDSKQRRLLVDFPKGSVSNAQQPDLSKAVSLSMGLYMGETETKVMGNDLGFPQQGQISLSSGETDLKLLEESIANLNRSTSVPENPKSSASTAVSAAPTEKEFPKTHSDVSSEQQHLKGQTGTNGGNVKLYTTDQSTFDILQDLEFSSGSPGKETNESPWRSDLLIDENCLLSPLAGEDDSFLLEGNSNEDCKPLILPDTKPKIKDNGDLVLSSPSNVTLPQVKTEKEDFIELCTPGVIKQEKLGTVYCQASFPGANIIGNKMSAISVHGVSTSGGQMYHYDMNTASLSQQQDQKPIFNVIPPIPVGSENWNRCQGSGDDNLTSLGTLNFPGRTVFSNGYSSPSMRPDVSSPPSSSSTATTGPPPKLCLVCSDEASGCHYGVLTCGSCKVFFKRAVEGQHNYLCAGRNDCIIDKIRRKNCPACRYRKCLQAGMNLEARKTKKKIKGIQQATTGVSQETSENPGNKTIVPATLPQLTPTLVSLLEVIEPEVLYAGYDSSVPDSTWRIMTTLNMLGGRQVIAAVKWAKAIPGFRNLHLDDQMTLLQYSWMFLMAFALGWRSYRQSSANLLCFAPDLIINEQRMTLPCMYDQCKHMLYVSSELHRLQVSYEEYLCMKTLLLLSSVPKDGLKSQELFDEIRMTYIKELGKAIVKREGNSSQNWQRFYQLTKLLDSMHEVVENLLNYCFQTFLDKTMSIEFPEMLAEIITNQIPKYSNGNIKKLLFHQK
Sequence of Ubiquitin carboxyl-terminal hydrolase 1 (Homo sapiens) (O94782 whole entry, looked up): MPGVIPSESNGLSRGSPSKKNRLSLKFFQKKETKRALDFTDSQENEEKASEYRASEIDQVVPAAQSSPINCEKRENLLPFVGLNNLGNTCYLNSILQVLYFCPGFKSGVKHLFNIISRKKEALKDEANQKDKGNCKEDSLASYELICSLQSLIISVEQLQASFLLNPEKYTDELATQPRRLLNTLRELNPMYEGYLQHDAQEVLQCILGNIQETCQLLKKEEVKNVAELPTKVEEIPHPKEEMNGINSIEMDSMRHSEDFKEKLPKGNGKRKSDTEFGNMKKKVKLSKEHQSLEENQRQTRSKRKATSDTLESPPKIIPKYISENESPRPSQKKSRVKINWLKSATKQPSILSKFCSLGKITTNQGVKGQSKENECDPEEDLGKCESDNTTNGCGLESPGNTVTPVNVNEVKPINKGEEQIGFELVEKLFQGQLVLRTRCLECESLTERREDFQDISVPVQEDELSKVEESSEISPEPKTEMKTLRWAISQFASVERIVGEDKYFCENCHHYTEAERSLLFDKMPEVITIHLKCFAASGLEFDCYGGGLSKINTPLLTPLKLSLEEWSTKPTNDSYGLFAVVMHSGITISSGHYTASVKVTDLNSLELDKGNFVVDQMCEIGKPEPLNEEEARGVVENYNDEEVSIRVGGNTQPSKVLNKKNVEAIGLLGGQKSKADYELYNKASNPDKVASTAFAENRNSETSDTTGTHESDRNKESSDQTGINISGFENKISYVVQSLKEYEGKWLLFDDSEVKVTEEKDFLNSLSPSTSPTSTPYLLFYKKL
Sequence of 3',5'-cyclic-AMP phosphodiesterase 4B (Homo sapiens) (Q07343 whole entry, looked up): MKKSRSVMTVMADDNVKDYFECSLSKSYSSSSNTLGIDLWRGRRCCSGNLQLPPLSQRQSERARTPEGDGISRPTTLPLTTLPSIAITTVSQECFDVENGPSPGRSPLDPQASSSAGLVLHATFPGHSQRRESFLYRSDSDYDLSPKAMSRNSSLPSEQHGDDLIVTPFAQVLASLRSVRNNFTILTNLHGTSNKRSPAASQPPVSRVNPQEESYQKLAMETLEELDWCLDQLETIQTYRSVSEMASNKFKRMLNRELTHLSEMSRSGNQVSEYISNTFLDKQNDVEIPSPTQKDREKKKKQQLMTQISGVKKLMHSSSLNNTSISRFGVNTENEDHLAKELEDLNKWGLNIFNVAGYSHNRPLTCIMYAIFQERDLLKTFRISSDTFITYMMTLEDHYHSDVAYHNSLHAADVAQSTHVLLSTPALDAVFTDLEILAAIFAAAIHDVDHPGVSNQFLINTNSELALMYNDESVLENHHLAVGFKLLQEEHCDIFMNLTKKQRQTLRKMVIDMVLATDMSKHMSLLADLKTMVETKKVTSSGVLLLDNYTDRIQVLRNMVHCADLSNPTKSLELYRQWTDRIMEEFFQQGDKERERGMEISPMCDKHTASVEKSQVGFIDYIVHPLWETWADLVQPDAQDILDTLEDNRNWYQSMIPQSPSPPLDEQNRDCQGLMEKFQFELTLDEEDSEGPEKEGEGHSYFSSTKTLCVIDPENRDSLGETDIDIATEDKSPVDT

As to `CC(=C(CCOP(=O)(O)O)SC(=O)c1ccccc1)N(C=O)Cc1cnc(C)nc1N`, the call in test [1], in test [3] and in test [7] was inactive. Also, the activity change, negative = inhibition in test [2] was 2.39% (inactive); in [8], 0.981% (inactive). Moreover, the Potency in test [4] and in test [5] was > 20.6 µM (inactive) in each case. The Potency result (in test [6]; in test [9]; in the test with C2A; in the test with CP191; in the test with CP217; in the test with CP238) was “inactive” in each case. The Potency entry in the test on CP250, in the test on CP256, in the test with FAB9, in the test with JCK, in the test on PC49 and in the test on SC27B was “inactive” in each case. Also, the max response is -3.81% in test [8] (setting [11]) and -2.64% in test [8] (setting [12]). For the same compound, the activity, negative = inhibition in [10] (parasite line A) was -4.37% (inactive); in [10] (parasite line B) it was 20.3% (inactive).

In the case of `O=C1OCCN1/N=C\c1ccc([N+](=O)[O-])o1`, the compound was called inactive in test [1], in [3] and in [7]. Also, the activity change, negative = inhibition in test [2] is -2.86% (inactive); in test [8], -2% (inactive). In addition, the Potency in test [4] and in test [5] was > 20.6 µM (inactive) throughout. Also, the Potency result in test [6] and in test [9] was “inactive” each time. Also, the values for the max response in test [8] (setting [11]) and in [8] (setting [12]) were -13.3% and -14.3%, respectively.

Take `C=C1C[C@@]23C[C@]1(O)CC[C@@H]2[C@]12C=C[C@@H](O)[C@](C)(C(=O)O1)[C@H]2[C@H]3C(=O)O`: the compound was called inactive in test [1], in test [3] and in test [7]. Moreover, the activity change, negative = inhibition in test [2] is -11.2% (inactive); in [8] it was 1.67% (inactive). Also, the Potency in test [4] and in test [5] was > 20.6 µM (inactive) in each case. In addition, the Potency result in [6] and in test [9] was “inactive” in each case. The max response stood at 0.159% in test [8] (setting [11]) and 3.63% in [8] (setting [12]).

`N[C@H](Cc1cc(I)c(Oc2cc(I)c(O)c(I)c2)c(I)c1)C(=O)O`: the compound was called inactive in test [1], in test [3] and in test [7]. In addition, the activity change, negative = inhibition was -8.92% (inactive) in test [2] and 1.16% (inactive) in [8]. The Potency in test [4] and in test [5] was > 20.6 µM (inactive) throughout. Also, the Potency entry in [6] and in test [9] was “inactive” each time. Besides, the values for the max response in test [8] (setting [11]) and in test [8] (setting [12]) were 20.1% and 21%, respectively.

Take `Cc1cn([C@@H]2C[C@H](N=[N+]=N)[C@H](CO)O2)c(=O)[nH]c1=O`: the result in [1], in [3] and in test [7] was inactive. Also, the activity change, negative = inhibition was -2.1% (inactive) in test [2] and -0.533% (inactive) in [8]. The Potency in test [4] and in [5] was > 20.6 µM (inactive) in each case. In addition, the Potency entry in test [6] and in [9] was “inactive” in each case. The max response in test [8] (setting [11]) was -19.5%; in [8] (setting [12]), -18.3%.

As for `C[N+](C)(CCCOc1ccccc1)c1ccccc1`, the call in [1], in test [3] and in test [7] was inactive. Further, the activity change, negative = inhibition in test [2] was -17.9% (inactive); in test [8], 3.08% (inactive). Moreover, the Potency in test [4] and in [5] was > 20.6 µM (inactive) each time. For the same compound, the Potency result in test [6] and in test [9] was “inactive” throughout. Besides, the max response in [8] (setting [11]) came to 0.349%; in test [8] (setting [12]), 5.95%.
